# TEAD-YAP block: TEAD-YAP interaction inhibition. inhibition, % at 9.12 µM. AID 1259422. actives 1.4% (n = 640,000). HEK-TIYL cells, TEAD-Gal4/YAP UAS-luciferase luminescence; in the data active = inhibition above about 32%
# FBW7 act: human FBW7 E3 ligase activation, primary screen; AlphaScreen FBW7–phospho-cyclin E peptide binding, activator screen; normalized activity (activation), % at 26.1 µM; actives 0.13% (n = 650,000); in the data active = normalized activity above about 1.9%;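 also: purified mutant Fbw7 with reduced substrate affinity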
# GPR151 ag: human GPR151 activation; activation, % at 11.2 µM; AID 1508602; actives 1% (n = 650,000); PathHunter beta-arrestin GPR151 cells, luminescence; in the data active = activation above about 4.9%
# MITF primary: blocks human microphthalmia-associated transcription factor | O75030 | AlphaScreen MITF homodimerization, bead proximity signal | inhibition, % at 2.6 µM | actives 0.91% (n = 650,000) | AID 1259374; in the data active = inhibition above about 50%
# Target sequence (O75030 whole entry, looked up): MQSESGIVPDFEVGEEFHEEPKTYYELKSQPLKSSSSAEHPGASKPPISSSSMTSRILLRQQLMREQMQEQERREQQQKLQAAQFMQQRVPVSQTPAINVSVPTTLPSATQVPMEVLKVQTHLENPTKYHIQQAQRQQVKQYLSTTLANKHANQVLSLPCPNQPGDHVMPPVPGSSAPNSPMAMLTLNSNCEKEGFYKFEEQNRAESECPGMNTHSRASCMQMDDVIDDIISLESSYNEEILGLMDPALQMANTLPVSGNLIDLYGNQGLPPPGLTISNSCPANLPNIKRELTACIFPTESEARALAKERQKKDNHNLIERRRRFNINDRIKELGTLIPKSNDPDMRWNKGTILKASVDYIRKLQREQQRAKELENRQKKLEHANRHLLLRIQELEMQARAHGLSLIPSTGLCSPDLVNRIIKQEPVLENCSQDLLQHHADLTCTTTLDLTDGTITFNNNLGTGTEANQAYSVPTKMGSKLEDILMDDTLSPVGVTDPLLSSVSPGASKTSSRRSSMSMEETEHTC
# GPR151 conf act: human GPR151 activation, confirmation screen | shares compounds with GPR151 ag | GPR151 PathHunter beta-arrestin cells, luminescence, 90 min; % of EA-reagent control over plate median | activation, % at 11.2 µM | 6,700 tested, under 10 active;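 active = mean percent activation across replicates above the confirmation screen cutoff of 4.91%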
# GPR119 counter: counter-screen for GPR151 activators: effect on human GPR119; actives 0.3% (n = 6,700); activation, % at 11.2 µM; GPR119 PathHunter beta-arrestin cells, luminescence, 90 min; 0 = compound-well median, 100 = enzyme-acceptor control; shares compounds with GPR151 ag;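 active = mean percent activation in the counterscreen above 29.09%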;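 also: counterscreen on off-target GPR119 to flag nonselective hits from the GPR151 activator screen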
# Hits are given with their value; i = inactive; nt = no result shown; ! = not active in a repeat. Rows were chosen to be rich in hits. Some 3.4% of all compounds tested hit in one or more screens of this group.
SMILES,TEAD-YAP block,FBW7 act,GPR151 ag,MITF primary,GPR151 conf act,GPR119 counter
CC(=O)NC1C(Oc2cc(C)ccc2C)OC2COC(C)(C)OC2C1O (stereo unspecified),i,i,13,i,i,i
C[n+]1ccccc1/C=C1\Sc2ccccc2N1CCO,i,i,i,i,nt,nt
O=C(Nc1sc2c(c1C(=O)O)CCCC2)c1ccc(Br)cc1,i,i,i,i,nt,nt
CCOC(CNC(=O)c1ccc2cc[nH]c2c1)(OCC)c1ccncc1,i,i,7.3,i,i,i
Cc1ccc(CNC(=O)Cc2cc(=O)[nH]c(=O)[nH]2)cc1,i,i,i,i,nt,nt
COc1ccc(OC)c(-c2c3cc(O)c(=O)cc-3oc3cc(O)c(O)cc23)c1,i,i,5.0,107,i,i
O=C(NCCN1CCOCC1)c1cccc(-c2csc3ccccc23)c1,i,i,i,i,nt,nt
CCN(CC)S(=O)(=O)c1ccc(OC)c(NS(=O)(=O)c2ccccc2[N+](=O)[O-])c1,i,i,i,i,nt,nt
COCCCNC(=O)c1ccc(CNc2nc(=S)[nH]c3ccccc23)cc1,i,i,5.9,i,i,i
C=CCNS(=O)(=O)c1cccc(C(C)=O)c1,i,i,i,i,nt,nt
Cc1ccc(C)c(OCC(=O)NCc2nc(-c3ccc(Cl)cc3)no2)c1,i,i,i,i,nt,nt
O=C(C1CCCN1/C=C/C(=O)C(F)(F)F)N1CCCC1 (stereo unspecified),i,i,i,i,nt,nt
COc1cc(/C=C2/C(=N)N3N=C(CC(C)C)SC3=NC2=O)ccc1OCCOc1c(C)cccc1C,i,i,i,i,nt,nt
Cc1cccc(NC(=O)CC(C)S(=O)(=O)c2ccc3c(c2)SCC(=O)N3)c1C (stereo unspecified),i,i,5.8,i,i,i
CN(C)CCCN(C(=O)c1cc2ccccc2oc1=O)c1nc2ccccc2s1,i,i,i,i,nt,nt
Cc1ccccc1OCC(=O)NNC(=O)C1c2ccccc2Oc2ccccc21,i,i,6.0,i,i,i
O=C(N[C@H]1CCCCNC1=O)c1ccc(CN2CCC(c3ccccc3)CC2)[nH]c1=O,i,i,5.3,i,i,i
CCCCN(c1ccccc1)c1ncnc2c1cnn2C,i,i,i,i,nt,nt
CCn1c2ccccc2c2cc(/C=N/n3cn[nH]c3=S)ccc21,i,i,5.0,i,i,i
C#CCN1C(=O)CC[C@@]23C1=NC(C(=O)OC)=C(C(=O)OC)[C@@H]2N(CC=C)c1ccccc13,nt,i,i,i,nt,nt
CCC(C)C(NC(=O)c1ccccc1NC(=O)c1ccccc1)C(=O)N1CCOCC1 (stereo unspecified),i,i,9.8,i,i,i
CC1CCCCN1Cc1ccc(C(=O)NCc2cnc3ccccc3c2)c(=O)[nH]1 (stereo unspecified),i,i,11,i,i,i
Cc1cccc(NC(=O)C(=S)NC2CCCC2)c1C,i,i,8.2,i,i,i
CCOC(=O)c1ccc(NC(=O)CSc2nc3c(c(=O)n2CC)SC(C)C3)cc1 (stereo unspecified),i,i,5.1,i,i,i
COc1ccc(NC(=O)CNS(=O)(=O)c2cccc3nonc23)cc1Cl,i,i,i,i,nt,nt
SMILES,TEAD-YAP block,FBW7 act,GPR151 ag,MITF primary,GPR151 conf act,GPR119 counter
CCc1cc2c(SCC(=O)Nc3sccc3C(N)=O)ncnc2s1,i,i,7.0,i,i,i
CS(=O)(=O)N(CC(=O)NC1CC2CCC1C2)c1ccc(F)c(Cl)c1 (stereo unspecified),i,i,7.8,i,i,i
CCOC(=O)c1ccc(NC(=O)CC2COc3ccccc3O2)cc1 (stereo unspecified),i,i,5.8,i,i,i
Cc1nc(Nc2ccc(N(C)C)cc2)nc(Nc2ccc(N(C)C)cc2)c1[N+](=O)[O-],i,i,10.1,i,i,i
CCNc1nc(NCCCN2CCCC2=O)c2ncn(C(C)C)c2n1,i,i,5.4,i,i,i
O=C(NCc1ccccc1)c1ccccc1NS(=O)(=O)c1cccc([N+](=O)[O-])c1,i,i,4.9,i,i,i
CC(C)n1nnnc1SCC(=O)Nc1nc(-c2ccc(F)cc2)cs1,i,i,i,i,nt,nt
Cn1c(Nc2nc(NCCc3ccc(O)cc3)c3ncn(-c4ccccc4)c3n2)nc2ccccc21,i,i,i,i,nt,nt
CCOC(=O)N1CCN(c2c(NC3CCC(C)CC3)c(=O)c2=O)CC1 (stereo unspecified),i,i,5.0,i,i,i
O=S(=O)(/C=C/c1ccccc1)N1CCCC(N2CCN(c3ccccc3)CC2)C1 (stereo unspecified),i,i,5.6,i,i,i
COc1ccc(/C=C/C(=O)Nc2ccc([N+](=O)[O-])cc2OC)cc1Br,i,i,i,i,nt,nt
CCn1c(C(O)c2ccccc2OC)nc2ccccc21 (stereo unspecified),i,i,i,i,nt,nt
CN1C(=O)c2cccc3c(N4CCCCCC4)ccc(c23)C1=O,i,i,i,i,nt,nt
CCOC(=O)CS(=O)(=O)c1ccc(C(=O)N2CCN(c3cc(C)ccc3C)CC2)cc1[N+](=O)[O-],i,i,i,i,nt,nt
O=C(N1CCCCC1)C12CC3CC(C1)CC(c1ccc([N+](=O)[O-])cc1)(C3)C2,i,i,6.8,i,i,i
COc1ccc(C(=O)NNC(=O)c2ccc([N+](=O)[O-])cc2Cl)cc1,i,i,i,i,nt,nt
CC1=C(C(=O)O)N2C(=O)[C@@H](NC(=O)C(N)C3=CCC=CC3)[C@H]2SC1 (stereo partly specified),i,i,8.4!,i,i,i
O=C1N[C@H](Cc2ccc(O)cc2)C(=O)N2C[C@@H](NCc3cccc(Cl)c3)C[C@@H]12,i,i,i,i,nt,nt
C/C(N)=C(/C#N)C(=O)COC(=O)c1ccc(COc2ccc3c(C)cc(=O)oc3c2)cc1,i,i,5.3,i,i,i
CCOCCCNC(=O)c1cc([N+](=O)[O-])ccc1Cl,i,i,23,i,i,i

# Assay outcomes as filed in PubChem.
